Bioassay records deposited in PubChem by Broad Institute.
This is one part of a sample in which hits are shown more often than they occur.
Tgondii IFNg = T. gondii growth inhibition under IFN-gamma; Toxoplasma gondii growth in IFN-gamma-treated host cells; hits give low values; hit rate 3.8% among 69,000; activity change, negative = inhibition, % (no concentration beside the values); in the data active means activity change below about -70%, passing the limit was not always enough;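 further: host cells are HeLa cells infected with Toxoplasma gondii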
* marks the source's active call; other numbers are inactive results; i = inactive.

SMILES	Tgondii IFNg
CCOC[C@@H]1CCC[C@]12CN(Cc1cccs1)CCO2	-9.8
CC(=O)c1cccc(-c2ccccc2-c2nnc(C)s2)c1	-6.3
Cl/C(=C/n1cncn1)c1ccc(Cl)cc1Cl	-52.6
CCN1c2cc(Cl)ccc2C(=O)NC12CCN(C(=O)NCc1cccc(F)c1)CC2	135.5
CC(C)CCN1c2nc(Nc3cc(F)c(O)c(F)c3)ncc2N(C)C(=O)C1C (centres undefined)	-83.6*
COc1cc([C@@H]2Oc3c(O)cc([C@H]4Oc5cc(O)cc(O)c5C(=O)[C@@H]4O)cc3[C@H]2CO)ccc1O	1.7
c1ccc(CCc2nc(C3CCOCC3)n(-c3ccccn3)n2)cc1	-2.2
O=C(Cn1ncc2ccccc2c1=O)Nc1ccc2c(c1)CN(Cc1ccccc1)C2	2.1
O=C1NCC2(CCCN(C(=O)c3ccc4c(c3)OCCO4)CC2)O1 (centres undefined)	-54.0
O=C(CC1CCc2ccccc21)N(CCO)Cc1ccco1 (centres undefined)	-1.8
Cc1nc(C)c(C(=O)N2C[C@@H](c3ccccc3)[C@H](c3cc(C(F)F)n[nH]3)C2)o1	-80.2*
C=CCN(Cc1ccc(F)cc1)C(=O)Cn1nc(C)c(C)c1C	-11.3
COC(=O)c1[nH]ncc1CN(C)Cc1cc(-c2ccccc2)no1	5.1
O=C(Oc1ccccc1)c1ccc(Oc2ccc(C(=O)Oc3ccccc3)cc2)cc1	-31.0
Cc1cccnc1N1CCN(C(=O)[C@H]2Cc3ccccc3CN2)CC1	25.5
CC(C)CCn1nc(C(=O)N2CCOCC2)c2c1CCN(C(=O)CSc1ccccc1)C2	-14.9
CCN(CC)CC1CN(S(=O)(=O)C2CC2)Cc2nccn2C1 (centres undefined)	3.5
O=C(NCC1CC1)[C@H]1CC[C@H]2[C@H](CCN2Cc2ccccc2F)O1	38.4
CC(=O)Nc1nonc1-c1ccccc1	-0.2
CNC1CCC2(CC1)CN(S(=O)(=O)c1cn(C)cn1)Cc1ccccc1O2 (centres undefined)	17.1
CCN(CC)CCOC(=O)C1(C2CCCCC2)CCCCC1	-9.9
Cc1ccc(S(=O)(=O)Nc2ccc(-c3nc4ccccc4[nH]3)cc2)cc1	-81.0*
CC(C(=O)c1ccccc1)n1nnc2ccccc2c1=O (centres undefined)	-19.9
COc1ccc(N2CCN(Cc3ccc(-c4ccn[nH]4)o3)C(C)C2)cc1 (centres undefined)	5.0
CC(C)N(C)Cc1ncn2c1CN(C(=O)COc1ccccc1)CCC2	-7.4
SMILES	Tgondii IFNg
COc1ccc(-c2nc3c(s2)CN(S(=O)(=O)c2ccccc2C)CC3)cc1	-114.7*
COCCN1CCCn2c(nc(Cn3cncn3)cc2=O)C1	1.7
O=c1ccc2cc(S(=O)(=O)N3CCN(c4ccccn4)CC3)ccc2[nH]1	i
O=C(CCN1Cc2ccccc2C1=O)NCc1cnn2ccccc12	-3.9
O=C(NCc1ccccc1)c1ccc(S(=O)(=O)c2ccc(Oc3ccccc3)cc2)cc1	-50.3
Cc1cccc(C(=O)NCCc2sc(-c3ccc(F)cc3)nc2C)c1	-66.1
Cc1cc2nc(CCNC(=O)c3cnc(-c4ccc(Cl)cc4)nc3)[nH]c2cc1C	-94.8*
Cc1oc(-c2ccc(NC(=O)c3cccc(C(F)(F)F)c3)cc2)nc1Cn1cccn1	-49.0
COc1ccc2c(c1)NC1(CCN(C(=O)Nc3cc(C)cc(C)c3)CC1)c1cccn1-2	413.5
Cc1oc(-c2ccc(NC(=O)c3cccc(N(C)C)c3)cc2)nc1Cn1cccn1	-86.2*
COc1ccc(-c2nc3ccc(C4=NNC(=O)CC4C)cc3[nH]2)cc1 (centres undefined)	28.8
COc1ccc(N2CC3(CCN(C(=O)COc4ccccc4)C3)CC2=O)cc1 (centres undefined)	-62.7
Cc1ccsc1[C@@H]1CCN(C(=O)c2cnc(-c3ccccc3)[nH]2)C[C@H]1O	36.4
O=C(Nc1cccc(C(F)(F)F)c1)N1CCSCC1	-28.8
Cc1nc(OCC(=O)Nc2ccc(Br)cc2)c2ccccc2n1	-7.2
O=C(O)c1ccc2c(c1)nc(Nc1cccc(Cl)c1)c1ccncc12	-72.6*
Cc1cccc(NC(=O)CSc2nnc(Cn3nnc4ccccc43)o2)c1	6.1
O=C(Nc1ccc(-c2nc(-c3ccccc3)co2)cc1)Nc1cccc(C(F)(F)F)c1	-51.2
Cc1nnnn1CCC(=O)N1CCc2[nH]nc(-c3cccc4ccccc34)c2C1	-5.1
FC(F)(F)c1cccc(NC(=S)Nc2ccccn2)c1	-113.3*
Cn1cnc(C(=O)N2CCC3(CCC(=O)NC3)CC2)c1	4.0
Cc1cc(C[C@@H]2CCC[C@H]2NCc2c(C)nn(-c3ccc(F)cc3)c2C)on1	76.5
Cc1ccc(-c2cc3c(=O)n(Cc4nc(-c5ccccc5)oc4C)ccn3n2)cc1	126.3
Cc1cc(C(F)(F)F)nn1CC(=O)N1CCCC1c1ccc(F)cc1 (centres undefined)	-77.9*
COc1ccc(Cl)cc1S(=O)(=O)N1CCc2nc(-c3ccc(C)cc3)sc2C1	-63.0
SMILES	Tgondii IFNg
CN(C)CCNC(=O)c1cc(-c2cnc(-c3ccnn3C)nc2)cn1C	71.1
CCn1ncc(CN2CCC(C3CC(C(=O)Nc4ccc(F)cc4)CN3C)CC2)c1C (centres undefined)	-29.1
Cc1nc2ncc(-c3cc(NCc4ccccn4)nc4[nH]ccc34)cc2[nH]1	-1.0
Cc1ccc2[nH]c3c(c2c1)CCOc1ccccc1-3	21.2
CCOc1ccc(-c2cnc[nH]2)cc1OCC	-47.2
COc1ccc(CNC(=O)Cn2ncc3c(N4CCCCC4)ncnc32)cc1OC	170.1
O=C(c1cnccn1)N1CCC(c2nc3ccc(-c4cccc(F)c4)cn3n2)CC1	-71.5*
O=C(NCCc1csc(-c2cccc(F)c2)n1)C1CCCCC1	-36.1
